Compound activity deposited in PubChem BioAssay by several laboratories.
Hits are enriched below; roughly 1.5% of the tested compounds scored in any of these assays.
IDE act – boosts human insulin-degrading enzyme activity in HEK cells | AID 493087 | P14735 | actives 0.073% (n = 340,000) | FAbeta-B cleavage, fluorescence polarization; 0% vehicle, 100% cell-free pure enzyme wells | activation, % at 5.96 µM;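 active = activation above the mean of all tested compounds plus 3 SD, set per screening campaign, cut at about 17% in these data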
Target sequence (P14735 whole entry, looked up): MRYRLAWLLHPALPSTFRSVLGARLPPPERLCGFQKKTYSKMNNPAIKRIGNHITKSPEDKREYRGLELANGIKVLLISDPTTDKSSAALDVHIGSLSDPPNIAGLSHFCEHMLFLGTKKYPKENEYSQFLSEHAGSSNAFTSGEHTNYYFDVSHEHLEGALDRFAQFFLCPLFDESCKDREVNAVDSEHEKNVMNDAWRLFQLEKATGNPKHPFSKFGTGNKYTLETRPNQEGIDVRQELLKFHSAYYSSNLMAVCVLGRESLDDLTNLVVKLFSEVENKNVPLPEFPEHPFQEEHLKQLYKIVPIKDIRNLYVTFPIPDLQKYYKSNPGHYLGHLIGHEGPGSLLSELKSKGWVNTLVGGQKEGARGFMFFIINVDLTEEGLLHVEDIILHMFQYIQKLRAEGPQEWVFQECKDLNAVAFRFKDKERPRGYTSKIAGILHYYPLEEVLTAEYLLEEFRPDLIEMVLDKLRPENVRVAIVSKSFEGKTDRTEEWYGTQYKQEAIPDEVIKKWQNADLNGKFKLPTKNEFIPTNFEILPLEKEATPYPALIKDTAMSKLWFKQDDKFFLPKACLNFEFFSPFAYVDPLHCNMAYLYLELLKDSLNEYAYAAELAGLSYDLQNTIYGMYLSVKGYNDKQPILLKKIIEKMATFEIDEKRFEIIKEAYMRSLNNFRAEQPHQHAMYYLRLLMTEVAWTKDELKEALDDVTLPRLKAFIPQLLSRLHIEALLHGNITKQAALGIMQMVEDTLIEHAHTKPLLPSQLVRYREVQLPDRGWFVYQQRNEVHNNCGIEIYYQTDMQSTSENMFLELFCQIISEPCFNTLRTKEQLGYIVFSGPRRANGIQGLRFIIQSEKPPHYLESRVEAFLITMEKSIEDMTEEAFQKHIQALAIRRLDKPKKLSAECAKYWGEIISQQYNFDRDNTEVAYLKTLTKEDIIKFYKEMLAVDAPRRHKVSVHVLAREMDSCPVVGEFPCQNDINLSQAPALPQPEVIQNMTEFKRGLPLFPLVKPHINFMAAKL
RTF Ca sens inh – cardiac RTF calcium desensitization; P19429+P45379; IANBD-labeled cardiac RTF, Ca2+ fluorescence; inhibition, % at 7.15 µM; actives 0.12% (n = 340,000); AID 493244;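 active = inhibition above the mean inhibition of all tested compounds plus 3 SD, cut at about 17% in these data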;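 note: assay run at fixed EC70 calcium of 1.6 mM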
cardiac RTF act – increases calcium sensitivity of human cardiac regulated thin filaments; P19429+P45379; IANBD-labeled TnC RTF fluorescence at EC20 calcium; 0% EC20 calcium, 100% full calcium; activation, % at 7.2 µM; actives 0.24% (n = 340,000); AID 493008;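 active = activation above the mean over all tested compounds plus 3 SD, cut at about 30% in these data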;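 note: rise in fluorescence read as greater calcium sensitivity of cardiac thin filaments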
IDE cell inh – inhibitors of human insulin-degrading enzyme in cells. inhibition, % at 5.59 µM. HEK cells, FAbetaB cleavage, fluorescence polarization. AID 434962. actives 0.41% (n = 320,000);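 active = percent inhibition above the average of all tested compounds plus 3 SD, set per screening campaign, cut at about 16% in these data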;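 note: IDE supplied by intact live HEK cells; FP after avidin binding of uncleaved biotin substrate so inhibition keeps polarization high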
TPT1 inh – blocks Candida albicans tRNA 2'-phosphotransferase; inhibition, % at 5 µM; AID 1962; recombinant caTPT1, FP RNA substrate dephosphorylation; actives 0.81% (n = 300,000);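 active = inhibition above the mean of all tested compounds plus 3 SD, set per screening campaign, cut at about 24% in these data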
CRFBP-R2 agonist – agonists of human CRF-binding protein/CRF-R2 receptor complex. HEK293 CRF-R2/CRF-BP, calcium dye fluorescence (FLIPR); percent of saturating CRF peptide response. activation, % at 13.2 µM. actives 0.46% (n = 350,000). AID 588473;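 active = activation of at least 50%, plus an integration ratio under a set limit after plate pattern correction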
caTPT1 confirm – TPT1 (C. albicans) inhibition, confirmation; inhibition, % at 5 µM; AID 2149; recombinant caTPT1, fluorescence polarization, RNase T1 coupled; shares compounds with TPT1 inh; actives 74% (n = 2,400);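 active = inhibition above the primary screen limit, the mean inhibition of all tested compounds plus 3 SD, cut at about 25% in these data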
RNase T1 inh – blocks Aspergillus oryzae RNase T1, a TPT1 counter-screen; inhibition, % at 5 µM; actives 83% (n = 2,400); shares compounds with TPT1 inh; AID 2153; RNase T1 cleavage, fluorescence polarization, 1536-well;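 active = inhibition above the solvent-only control well mean plus 3 SD, limit set per screening run, cut at about 23% in these data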;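 note: inhibitors block cleavage so intact labeled substrate keeps polarization high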
Of the large screens only hits and unclear results are named; the others gave an inactive call (follow-up assays come after a bar, where shown).

Cc1nc2nc(-c3ccc(Cl)cc3)cn2nc1C	none
C=CCn1ccc(=NC=C(C#N)C#N)c2ccccc21	TPT1 inh 31 | caTPT1 confirm 45 | RNase T1 inh 57
CCN(CC)c1ccc2cc(/C(N)=N/NC(=O)c3cccs3)c(=O)oc2c1	TPT1 inh 87 (no result: IDE act, RTF Ca sens inh, cardiac RTF act, CRFBP-R2 agonist) | caTPT1 confirm 108 | RNase T1 inh 112
COCCN=c1scc(-c2ccco2)n1/N=C/c1ccc(O)c(O)c1O	TPT1 inh 52 | caTPT1 confirm 60 | RNase T1 inh 70
CC(=O)Nc1ccc(/C=C2/Sc3ccccc3C2=O)cc1	TPT1 inh 44 | caTPT1 confirm 43 | RNase T1 inh 51
Cc1ccc2nc(Cl)c(/C=N/Nc3ccc(C(=O)O)cc3)cc2c1	TPT1 inh 30 | caTPT1 confirm 36 | RNase T1 inh 47
Cc1cccc2cc3c(NC(=O)C(C)(C)C)nn(CC(C)C)c3nc12	none
Nc1ccc2c(c1)C/C(=C/c1ccco1)C2=O	TPT1 inh 26 | caTPT1 confirm inactive | RNase T1 inh inactive
CN(C)c1ccc2c3c(cccc13)C(=O)N(c1ccccc1)C2=O	none (no result: IDE act, RTF Ca sens inh, cardiac RTF act, CRFBP-R2 agonist)
O=[N+]([O-])c1ccc(N2CCCCC2)s1	TPT1 inh 35 | caTPT1 confirm 34 | RNase T1 inh 46
CCCCCCc1cc2cc(C(N)=O)c(=N)oc2cc1O	TPT1 inh 67 (no result: IDE act, RTF Ca sens inh, cardiac RTF act, CRFBP-R2 agonist) | caTPT1 confirm inactive | RNase T1 inh 22
Cc1cc(/C=C(\C#N)c2nc3ccccc3[nH]2)c(C)n1C	none
C=CCN([C@H](C(=O)OC)C(C)C)S(=O)(=O)CCNCc1ccccc1	none (no result: IDE cell inh, TPT1 inh)
COc1ccc(C2=NN(C(=O)c3ccco3)C(c3cccs3)C2)cc1OC (stereo not given)	none (no result: IDE act, RTF Ca sens inh, cardiac RTF act, IDE cell inh, TPT1 inh)
CCOC(=O)c1cn2nc(SCc3ccccc3)nc2nc1C	none
CCOc1cccc(OCCOCCNC(C)(C)C)c1	TPT1 inh 38 | caTPT1 confirm inactive | RNase T1 inh inactive
COc1cccc(/C=N/Nc2ccc([N+](=O)[O-])cc2)c1O	TPT1 inh 37 | caTPT1 confirm 57 | RNase T1 inh 68
Cc1cccc(NC(=O)C(C)Sc2ncnc3sccc23)c1 (stereo not given)	none (no result: IDE act, RTF Ca sens inh, cardiac RTF act, IDE cell inh, TPT1 inh)
COc1ccc(C2CC(c3ccccc3)=NN2c2ccc(N)cc2)cc1 (stereo not given)	TPT1 inh 29 | caTPT1 confirm 38 | RNase T1 inh 51
Cn1c(-c2c(N)n(-c3ccccc3)c3nc4ccccc4nc23)nc2ccccc21	TPT1 inh 40.4, CRFBP-R2 agonist 85.8 | caTPT1 confirm 42.7 | RNase T1 inh 52.3
CC1(C)Cc2cccc(OCC(=O)OCC(=O)NCc3ccccc3)c2O1	none
CCN1/C(=C2/OC(=S)N(C)C2=O)Sc2ccccc21	none (no result: IDE cell inh, TPT1 inh)
COc1ccc2o/c(=N\O)c(C(=O)Nc3ccccc3OC)cc2c1	IDE cell inh 28, TPT1 inh 162 | caTPT1 confirm 127 | RNase T1 inh 125
O=C1c2ccccc2S(=O)(=O)c2cc(N3CCOCC3)ccc21	TPT1 inh 34 | caTPT1 confirm 35 | RNase T1 inh 46
CCOC(=O)c1sc(/N=C/c2c(C)[nH]n(-c3ccccc3)c2=O)c(C#N)c1C	TPT1 inh 30 (no result: IDE act, RTF Ca sens inh, cardiac RTF act, CRFBP-R2 agonist) | caTPT1 confirm 120 | RNase T1 inh 124
CCN(CC)c1ccc2cc(C(N)=O)c(=N)oc2c1	TPT1 inh 73, CRFBP-R2 agonist 258 (no result: IDE act, RTF Ca sens inh, cardiac RTF act) | caTPT1 confirm 71 | RNase T1 inh 75
Cc1ccc(C2(C)NC(=O)N(CC(=O)N3CCc4ccccc43)C2=O)cc1 (stereo not given)	none (no result: TPT1 inh)
COc1ccc(C(=O)/C=C/Nc2ccc(S(=O)(=O)Nc3cc(OC)nc(OC)n3)cc2)c(OC)c1	TPT1 inh 36 | caTPT1 confirm 39 | RNase T1 inh 50
CCN(CC)c1ccc(/C=N/N=C(c2ccccc2)c2ccccc2)c(O)c1	TPT1 inh 36 | caTPT1 confirm 98 | RNase T1 inh 104
COc1cccc(C(=O)/C=C/Nc2ccc(S(=O)(=O)Nc3cc(OC)nc(OC)n3)cc2)c1	none
Cc1cc2c(cc1C)C(c1cccc([N+](=O)[O-])c1)CC(=O)N2 (stereo not given)	TPT1 inh 53 | caTPT1 confirm inactive | RNase T1 inh 32
Cc1oc(=O)c(NC(=O)c2ccc(Cl)cc2)cc1C(=O)c1ccccc1	none
Cc1ccc(NC(=O)CO/N=C/c2ccc(N(C)C)cc2)cc1	TPT1 inh 93 | caTPT1 confirm 106 | RNase T1 inh 113
CCOc1ccc(S(=O)(=O)N(CC)CC(=O)NCc2ccncc2)cc1C	none
O=C(OCc1ccccc1)N(CCF)c1cn(Cc2ccccc2)c(=O)n(Cc2ccccc2)c1=O	none (no result: IDE cell inh, TPT1 inh)
NC(=O)c1c(/N=C/c2cccnc2)sc2c1CCCC2	none (no result: IDE act, RTF Ca sens inh, cardiac RTF act)
O=C(CN1C(=O)NC2(CCCC2)C1=O)Nc1cccc(Cl)c1Cl	none
CCOC(=O)N1CCN(c2cc(=O)n(-c3cccc(C)c3)c(=O)[nH]2)CC1	TPT1 inh 110.0 | caTPT1 confirm inactive | RNase T1 inh inactive
Cc1ccc(S(=O)(=O)NNc2nnc(C)c(=O)[nH]2)cc1	TPT1 inh 51.2 | caTPT1 confirm inactive | RNase T1 inh inactive
COc1ccc(/C=N/n2cncn2)cc1Cn1cc([N+](=O)[O-])cn1	none (no result: IDE act, RTF Ca sens inh, cardiac RTF act)
CCCNC(=O)C(=O)NCC(c1ccc2c(c1)OCO2)N1CCN(c2ccc(F)cc2)CC1 (stereo not given)	none
COc1cccc(C(=O)NCCS(=O)(=O)N(C)Cc2ccccc2)c1	none
CCN1C(=O)S/C(=C\c2ccc(N3CCOCC3)cc2C)C1=O	TPT1 inh 39 | caTPT1 confirm 55 | RNase T1 inh 69
COc1ccc(/C=N/Nc2ccc([N+](=O)[O-])cc2)cc1O	TPT1 inh 82 | caTPT1 confirm 98 | RNase T1 inh 106
COc1ccc2oc(C(=O)NC3(C)CCS(=O)(=O)C3)c(C)c2c1 (stereo not given)	none
Cc1ccc2nc(SCC(=O)Nc3ccc4sc(C)nc4c3)c(C#N)cc2c1	TPT1 inh 25 | caTPT1 confirm inactive | RNase T1 inh inactive
Cn1c2ccccc2c(=O)c2c(=O)n(-c3ccccc3)c(C3CCCCC3)nc21	none
CCN(CC)c1ccc(/C=N/NC(=O)c2ccco2)c(O)c1	TPT1 inh 27 | caTPT1 confirm 48 | RNase T1 inh 59
COc1ccc(-c2ccc(CN3C(C(C)C)C(=O)N(Cc4cn(Cc5ccco5)nn4)CCS3(=O)=O)cc2)cn1 (stereo not given)	none (no result: IDE act, RTF Ca sens inh, cardiac RTF act, IDE cell inh, TPT1 inh)
